Experimental data as given in PubChem BioAssay AID430 (Sanford-Burnham Center for Chemical Genomics, 2006).
The campaign covered roughly 63,000 compounds. About 1,100 (1.7%) were called active. Rule as the data show it: active = cytotoxicity above about 50%; inactive = the rest. For the sample, actives were picked, then their nearest neighbours and some compounds at random. Potency and affinity values are given separately.

Test: HPDE-C7 pancreatic duct cell viability loss – fluorescence, HTS (AID 430);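 also: cells exposed to compound for 48 hours before viability readout; 0% = vehicle and 100% = reference cytotoxic drug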
Conditions: HPDE-C7 pancreatic duct cells viability, at 10 µM, stronger effect = higher value

| Compound | cytotoxicity |
| --- | --- |
| Cc1ccc(C(=O)CSC2=C(C#N)C(c3ccco3)CC(=O)N2)c(C)c1 (stereo unspecified) | -3% (inactive) |
| O=C(O)c1ccc(S(=O)(=O)c2ccc3c(c2)C(=O)N(CC2CCCO2)C3=O)cc1 (stereo unspecified) | -5.6% (inactive) |
| COc1ccc2c(c1)C(=O)CC(c1ccccc1F)O2 (stereo unspecified) | -4.1% (inactive) |
| Cn1c(=O)[nH]c(=O)c2c1ncn2CCN1CCCCC1 | -5.6% (inactive) |
| Cc1ccc2nc(NCc3ccccc3)[nH]c2c1 | 70.4% (active) |
| CCOc1ccc(-c2n[nH]c(C)c2Oc2ccccc2OC)c(O)c1 | -2.5% (inactive) |
| COc1ccc(OC)c(S(=O)(=O)N(C)CC(=O)Nc2ccc3c(c2)OCCO3)c1 | -1.4% (inactive) |
| CCC(Sc1nc2cc3c(cc2c(=O)n1Cc1ccco1)OCO3)C(=O)Nc1ccccc1OC (stereo unspecified) | -11.3% (inactive) |
| COc1cccc(-c2nc(-c3ccc(NC(=O)c4cccnc4)cc3)no2)c1 | 70.7% (active) |
| CCC(C)(NC(=O)c1ccc(=O)[nH]c1)C(=O)NC1CCCC1 (stereo unspecified) | -7% (inactive) |
| CCOC(=O)C1=C(C)NC(SCC(=O)Nc2nc(C)cs2)=C(C#N)C1c1cccs1 (stereo unspecified) | 78.9% (active) |
| Cc1ccc(C(=O)CC(C(=O)O)n2ccc(C)n2)cc1 (stereo unspecified) | 4% (inactive) |
| CC(C)Cn1c(=O)c(C(=O)Nc2ccncc2)c(O)c2ccccc21 | 53.2% (active) |
| O=C1CC(c2cccc(Cl)c2)Cc2nc(N3CCN(c4ccccc4)CC3)ncc21 (stereo unspecified) | 51.4% (active) |
| COC(=O)c1ccccc1NC(=O)c1cc2sccc2n1C | 3.3% (inactive) |
| CC1CCCCN1S(=O)(=O)c1ccc(C(=O)Nc2nnc(-c3ccccc3Cl)o2)cc1 (stereo unspecified) | 57.4% (active) |
| COc1cc(C2=NOC(C(=O)NCc3ccc(F)cc3)C2)cc(OC)c1OC (stereo unspecified) | 63.4% (active) |
| COC(=O)c1[nH]c2cc(OC)ccc2c1NC(=O)CN1CCOCC1 | 9.3% (inactive) |
| CC1CCCCN1CCn1cnc2c([nH]c3ccccc32)c1=O (stereo unspecified) | -2.1% (inactive) |
| CCCc1[nH]n(-c2nc3ccccc3s2)c(=O)c1C=NCCN1CCOCC1 | 8.6% (inactive) |
| COc1nc(Nc2cccc(C(F)(F)F)c2)nc(OC)n1 | -28.1% (inactive) |
| O=C(CSc1nnc(-c2cccs2)o1)N1CCCc2ccccc21 | -17.8% (inactive) |
| CC(C)(C)SCCNS(=O)(=O)c1ccc(F)cc1 | 5.7% (inactive) |
| c1ccc2c(c1)oc1c(N3CCN(Cc4ccc5c(c4)OCO5)CC3)ncnc12 | 8.4% (inactive) |

| Compound | cytotoxicity |
| --- | --- |
| CN(C)CCCN1c2ccccc2CCc2ccc(Cl)cc21 | 31.8% (inactive) |
| CCc1cccc(Nc2cc(C)nc3ncnn23)c1 | -0.8% (inactive) |
| O=C(NCCc1ccccc1)C1CCCN(S(=O)(=O)c2cccc3nsnc23)C1 (stereo unspecified) | -0.3% (inactive) |
| CCCN(CCO)Cc1cccc(Cl)c1 | 6.6% (inactive) |
| CCCS(=O)(=O)N1CCC(C(=O)NCc2ccccc2Cl)CC1 | -9.6% (inactive) |
| COc1cccc(Oc2cnc(N)nc2-c2ccc(OC)cc2O)c1 | 52% (active) |
| Cc1cc(Cl)c2c(c1)[C@]1(C(=O)N2)[C@@H]2C(=O)N(Cc3ccccc3)C(=O)[C@@H]2[C@@H]2CCCN21 | -13.3% (inactive) |
| COc1ccccc1-c1nnc2n1N=C(C)CS2 | -3.3% (inactive) |
| COc1cc(C2c3c(n[nH]c3C)C(=O)N2c2ccc(Br)cc2)ccc1O (stereo unspecified) | 27.9% (inactive) |
| c1coc(-c2nc(-c3ccco3)c(-c3ccco3)nc2-c2ccco2)c1 | -9.1% (inactive) |
| Cc1cc(C(=O)Nc2sc3c(c2C#N)CCC3)no1 | 53.5% (active) |
| CCOc1ccc2[nH]c3c(N4CCN(c5ccccn5)CC4)ncnc3c2c1 | 62.5% (active) |
| O=C(c1ccccc1C(=O)N1CCN(c2ccc(F)cc2)CC1)N1CCN(c2ccc(F)cc2)CC1 | 2.5% (inactive) |
| CC(=O)C1=C(C)NC(SCC(=O)c2ccc(Cl)c(Cl)c2)=C(C#N)C1c1ccco1 (stereo unspecified) | 75.6% (active) |
| COC(=O)c1ccc2c(=O)n(Cc3ccc4c(c3)OCO4)c(SCC(=O)N3CCCC3)nc2c1 | 52.3% (active) |
| COc1ccc(OC)c(NC(=O)c2cc3n(n2)C(C(F)(F)F)CC(c2ccc4c(c2)OCO4)N3)c1 (stereo unspecified) | 44.5% (inactive) |
| CCOC(=O)C1CCCN(C(=O)CCC(=O)Nc2ccc3nc(N4CCOCC4)cc(C)c3c2)C1 (stereo unspecified) | 9.9% (inactive) |
| COc1ccc(-n2cnnc2SCC(=O)c2cc(C)n(Cc3cccs3)c2C)cc1 | 0.5% (inactive) |
| CCN1CCN(C(C(=O)NC2CCCC2)c2ccc(Cl)cc2)CC1 (stereo unspecified) | 9.1% (inactive) |
| CCOC(=O)c1[nH]c(C)c(C(=O)Nc2ccc(F)cc2)c1C | -4.5% (inactive) |
| O=C(NCc1cccnc1)C1CC(=O)N(c2ccc(Cl)cc2)C1 (stereo unspecified) | -7% (inactive) |
| Cc1cccc2cc(CN(Cc3ccco3)C(=O)c3cccs3)c(=O)[nH]c12 | -11.9% (inactive) |
| O=C(CCCN1CCOCC1)c1ccc2c(c1)OCCO2 | 7.8% (inactive) |
| CCOC(=O)c1c(C)oc2c1c(/C=N/c1ccccn1)c(O)c1ccccc12 | 1.4% (inactive) |

| Compound | cytotoxicity |
| --- | --- |
| O=C(Nc1cc(Cl)ccc1O)c1cc2n(n1)C(C(F)(F)F)CC(c1ccc3c(c1)OCO3)N2 (stereo unspecified) | -8.7% (inactive) |
| Cc1cc(C)c2cc3c(ccn3C3OC[C@H](O)[C@H](O)[C@H]3O)cc2n1 (stereo partly specified) | -2.7% (inactive) |
| CCN(C(=O)CSc1nc2nc(C)cc(C)n2n1)c1cccc(C)c1 | -9% (inactive) |
| CCCn1cnc2cc(NCc3cccc(OC)c3O)ccc21 | 5.7% (inactive) |
| O=C(CCS(=O)(=O)c1cccc2nsnc12)N1CCN(C(=O)c2ccco2)CC1 | -15.9% (inactive) |
| COc1ccc(C(=O)CSc2nnc(-c3ccc(S(=O)(=O)N4CCOCC4)cc3)o2)cc1 | 56.1% (active) |
| CCc1nc2ccc(C(=O)NCc3ccco3)cc2nc1CC | 1.5% (inactive) |
| N#Cc1c(NC(=O)CN2CCOCC2)oc(-c2ccccc2)c1-c1ccccc1 | -0.2% (inactive) |
| CC(NS(=O)(=O)c1ccc(Br)cc1)C(c1cccs1)N1CCN(C)CC1 (stereo unspecified) | -8.4% (inactive) |
| CCN(Cc1ccccc1)Cc1cc(OC)cc(OC)c1 | 8% (inactive) |
| Cc1ccc2cc(CN(Cc3nnnn3Cc3ccco3)CC3CCCO3)c(=O)[nH]c2c1C (stereo unspecified) | -0.4% (inactive) |
| COC(=O)C(C)NC(=O)C1CCCN1S(=O)(=O)c1cc(C)c(Cl)cc1C (stereo unspecified) | 7.8% (inactive) |
| CCOC(=O)N1CCC(N(C(=O)Nc2ccccc2)C(C)CC)CC1 (stereo unspecified) | -4.7% (inactive) |
| COc1ccc(C(O)P(=O)(O)CCc2ccccc2)cc1 (stereo unspecified) | -28.1% (inactive) |
| Cc1ccccc1Cn1ccc(NC(=O)c2cnn3c(C(F)(F)F)cc(-c4ccco4)nc23)n1 | 37.2% (inactive) |
| COc1ccccc1N(CC(=O)Nc1ccc2c(c1)OCO2)S(=O)(=O)c1ccccc1 | 7.5% (inactive) |
| Cc1ccccc1S(=O)(=O)Cc1ccc(C(=O)N2CCN(C3CCCCC3)CC2)o1 | -7% (inactive) |
| Cc1cc(NC(=O)CSc2nnc3c(C)cc4cc(C)c(C)cc4n23)no1 | 6.8% (inactive) |
| O=C(O)c1[nH]c2ccc(Cl)cc2c1CC(=O)N1CCN(c2ccccc2)CC1 | 5.3% (inactive) |
| CCOc1ccc(-c2nnn(CC(=O)Nc3cc(OC)ccc3OC)n2)cc1OCC | 69.5% (active) |
| O=C(Cn1nnc(-c2ccc(N3CCOCC3)cc2)n1)OC1CCCCC1 | -25.2% (inactive) |
| COc1cc(C2Nc3cccc4cccc(c34)N2)cc(OC)c1O | 56.8% (active) |
| Cc1nc2c(C(=O)O)cnn2c(C)c1Cc1ccccc1F | -26.4% (inactive) |
| CC1(C)Cc2c(C#N)c(N3CCN(C(=O)c4ccco4)CC3)nc(-c3ccco3)c2CS1 | 51.7% (active) |

| Compound | cytotoxicity |
| --- | --- |
| Cn1c(=O)c2cn(-c3ccc4c(c3)OCCO4)cc2n(C)c1=O | -24.9% (inactive) |
| Oc1ccccc1-c1cc(-c2ccccc2Cl)[nH]n1 | -4.7% (inactive) |
| CN(C)CCNc1ncnc2c1cnn2-c1ccc(Cl)cc1 | 19.4% (inactive) |
| CC1(C)Cc2c(C#N)c(N3CCOCC3)nc(Cc3ccccc3)c2CO1 | 46.8% (inactive) |
| CC1CCCN(S(=O)(=O)c2ccc(S(=O)(=O)N3CCCN(Cc4ccccc4)C3)cc2)C1 (stereo unspecified) | 3.7% (inactive) |
| CC(NC(=O)NCC1CCCO1)(C(F)(F)F)C(F)(F)F (stereo unspecified) | -16% (inactive) |
| O=C(Cc1cccs1)N1CCCC(c2nc3c(nnn3Cc3ccc(F)cc3)c(=O)[nH]2)C1 (stereo unspecified) | 3.7% (inactive) |
| COc1ccc(C/C(O)=C(\C#N)c2nc3ccccc3s2)cc1 | 46.3% (inactive) |
| CCCCOCCCNC(=O)c1c(-c2ccccc2)noc1C | 6.3% (inactive) |
| CCn1cc(Br)c(C(=O)N(C)Cc2ccccc2)n1 | -2.4% (inactive) |
| COc1ccc(C)cc1S(=O)(=O)N(CC(=O)O)c1ccccc1 | -0.9% (inactive) |
| CCCc1nc(SCC(=O)N2CCN(c3ccccc3)CC2)c2c(=O)n(C)c(=O)n(C)c2n1 | 0% (inactive) |
| COc1ccc(-c2cnc(SCC(=O)Nc3cc(C)on3)n2Cc2ccco2)cc1 | -8.9% (inactive) |
| CCc1nnc(NC(=O)CCN2C(=O)c3ccccc3S2(=O)=O)s1 | -4.2% (inactive) |
| CN(C)C=C1C(=O)c2ccccc2C1=O | 29.6% (inactive) |
| CCOC(=O)c1cn2c3c(c(F)c(F)c(F)c3c1=O)SC(N1CCCC1)=N2 | 62.5% (active) |
| CC(C)(C)c1ccc(C(O)CCCN2CCC(C(O)(c3ccccc3)c3ccccc3)CC2)cc1 (stereo unspecified) | 118% (active) |
| CCCN(CCC)S(=O)(=O)c1ccc(C(=O)Nc2nnc(CSC)o2)cc1 | 12.6% (inactive) |
| CCCc1nc(SCC(=O)N2CCCc3ccccc32)c2c(=O)n(C)c(=O)n(C)c2n1 | 77% (active) |
| CCNC(=O)N1C(=O)C2(OCCO2)c2ccccc21 | -15.9% (inactive) |
| c1ccc(-c2nc(N3CCN(c4ccccc4)CC3)nc(-n3ccnc3)n2)cc1 | 43% (inactive) |
| COc1cccc(OCc2nc3ccccc3c(=O)n2N)c1 | -8.2% (inactive) |
| CC(=O)N1CCc2cc(S(=O)(=O)CCC(=O)NCc3ccc4c(c3)OCO4)ccc21 | -4.4% (inactive) |
| O=c1[nH]c(CSc2nc3ccccc3o2)nc2c1cnn2-c1ccccc1 | 0.3% (inactive) |
